Screening data from PubChem BioAssay.
Sm TGR block: S. mansoni TGR enzyme inhibition; hit rate 3% among 360,000; Q962Y6; purified TGR, DTNB reduction, TNB absorbance 405 nm; Potency, µM (doses to about 114 µM), most hits filed as inhibitors; active = well fitted inhibition curve with a large enough effect; inconclusive = small, poorly fitted or top-dose-only effect; inactive = no such curve, though single readings can be large or run the other way; also: nearly all actives have a fitted effect of over 60% in size
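TGR 20 nM + NADPH 100 uM (dispensed conc.), cpd preinc 15 min RT; start with NADPH (500 uM addition) then DTNB (15 mM addition). Kinetic TNB absorbance, 405 nm filter. Four-parameter Hill fit across titration.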
Shiga toxin inh: Shiga toxin inhibition. Vero cells, Shiga toxin protein synthesis inhibition reporter. inhibition, % at 38.7 µM. hit rate 9.2% among 290,000; in the data active = inhibition mostly above about 28%, no sharp cut-off; inactive = mostly below about 43%
FMDV inh: antivirals against foot and mouth disease virus | FMDV antiviral cell-based qHTS | Potency, µM (series often up to 57.9 µM), actives largely listed as inhibitors | hit rate 1.2% among 410,000; calls by dose curve; tested in HEK293T cells; also: read-out not given here; nearly all actives have a fitted effect of over 45% in size
Cycloheximide cs: counter-screen hit for Shiga toxin inhibitors, cycloheximide; hit rate 12% among 300,000; cell reporter, cycloheximide protein synthesis inhibition counterscreen; AID 2314; max response, %; in the data active = max response mostly above about 13%, no sharp cut-off; inactive = mostly below about 14%; also: read at 38.3 µM for the half of the compounds with a filed dose
Large screens that a line does not name were inactive. Only some compounds are listed: those with a hit (about 12% of all), similar ones and a draw of the others.

COc1cc(OC)c(NC(=O)N2CCc3cc(OC)c(OC)cc3C2CC(=O)O)cc1Cl (stereo not given)	none (no result: Shiga toxin inh, Cycloheximide cs)
N#Cc1ccc(CO/N=C/c2ccccc2)cc1	Shiga toxin inh 76.3, Cycloheximide cs 40.9
CCC(=O)N1c2ccccc2CC1C(=O)NCCN1CCN(c2cccc(C)c2C)CC1 (stereo not given)	none (no result: Shiga toxin inh, Cycloheximide cs)
Cc1nc2ccccc2c(=O)n1/N=C/c1ccc(O)c(O)c1O	Sm TGR block 44.7µM
CC(=O)Nc1ccc(NC(=O)CN2CCN(c3ccccn3)CC2)cc1	none
Fc1cc(F)cc(NC(=S)N2CCC(c3ccccc3)C2)c1 (stereo not given)	Shiga toxin inh 137.8, Cycloheximide cs 40.8
CC(=O)c1ccc(OCc2cc(=O)n3ccsc3n2)cc1	Shiga toxin inh 63, Cycloheximide cs 38
Oc1ccc(C(c2nnnn2C2CCCC2)N2CCc3ccccc3C2)cc1 (stereo not given)	Sm TGR block 3.2µM
COc1ccc(CCC(=O)NCc2ccc3c(c2)CCN3C(=O)c2ccc(C)cc2)cc1	none (no result: Shiga toxin inh, Cycloheximide cs)
O=c1c2oc3ccccc3c2n(Cc2ccc(Cl)cc2)c(=O)n1Cc1ccco1	none (no result: Shiga toxin inh, Cycloheximide cs)
Cc1cc(/C=C(\C#N)C(=O)N2CCCCC2)cc(C)c1O	Shiga toxin inh 51
COc1cc(Cl)c(C)cc1NC(=O)c1c(C)oc2nc(C)nc(N3CCCC3)c12	none (no result: Shiga toxin inh, Cycloheximide cs)
CCc1ccc(NC(=O)NCCc2c(C)nn(C)c2C)cc1	none (no result: Shiga toxin inh, Cycloheximide cs)
Oc1ccc(/C=N/n2c(-c3ccco3)csc2=Nc2cccnc2)c(O)c1	none
CC1=NN(C(C#N)c2ccccc2C)C(c2ccccc2)C1 (stereo not given)	none
C/C(=N\NC(=O)c1ccc(Cn2cc(Br)cn2)o1)c1ccc(NC(=O)c2ccoc2C)cc1	Shiga toxin inh 65.1, Cycloheximide cs 38.7
CCn1c(SCC(=O)NCc2ccco2)nnc1-c1ccncc1	none (no result: FMDV inh)
CCOC(=O)c1nc2sc(C)c(C)c2c(=O)[nH]1	none
CCOP(=O)(OCC)C(NC(=O)c1cc([N+](=O)[O-])cc([N+](=O)[O-])c1)C(F)(F)F (stereo not given)	Sm TGR block 12.6µM
O=C1C(Cl)=C(N2CCCCCC2)C(=O)N1c1ccc(Cl)cc1	Cycloheximide cs 12
O=c1c2ccccc2nnn1COc1ccc(Cl)cc1Br	Cycloheximide cs 29.4
CC(CN1CCCCC1)OC(=O)c1ccc2c(c1)OCO2 (stereo not given)	Cycloheximide cs 25
CC(C)NC(=O)c1onc(CSc2nc3ccccc3[nH]2)c1C(=O)NC(C)C	none
COc1ccccc1CNC(=O)CCC(=O)N1CC2CCCN2c2ccccc21 (stereo not given)	none (no result: Shiga toxin inh, Cycloheximide cs)
COc1ccc(/C=C/C(=O)c2ccc3c(c2)OCO3)c(OC)c1	Shiga toxin inh 60.9, Cycloheximide cs 58.9
CC(CN1CCCC1)OC(=O)c1ccc(Cl)cc1Cl (stereo not given)	none
CCOc1ccc(/C=C/c2nc3ccccc3n2S(=O)(=O)c2cccc(Cl)c2)cc1	none (no result: Shiga toxin inh, Cycloheximide cs)
c1ccc(-c2cn(-c3ccccc3)c3ncnc(N4CCN(c5ccccc5)CC4)c23)cc1	none (no result: Shiga toxin inh, Cycloheximide cs)
CCOC(=O)c1scc(-c2ccc(C)cc2)c1S(=O)(=O)Nc1cc(Cl)ccc1OC	none (no result: Shiga toxin inh, Cycloheximide cs)
[O-]/C(=C(\C(=S)Nc1ccc(SC(F)F)cc1)[n+]1cccc(CO)c1)c1ccc(Cl)s1	none
COc1ccc(Cc2nc3ccc(C(=O)NCCc4ccc(Cl)cc4)cc3o2)cc1	none (no result: Shiga toxin inh, Cycloheximide cs)
Clc1nc2ccccc2cc1-c1nnn(-c2ccccc2)n1	Shiga toxin inh 59, Cycloheximide cs 46
O=C(O)CCc1ccc(-c2cccs2)n1NC(=O)c1ccc(Cl)cc1	Sm TGR block 50.1µM (no result: FMDV inh)
O=C(O)c1cc(N/N=C/c2ccc(N3CCOCC3)s2)ccc1Cl	Sm TGR block inconclusive, Shiga toxin inh 64, FMDV inh inconclusive, Cycloheximide cs 45
O=C(CCCn1c(=O)c2cccn2c2cccnc21)Nc1ccccc1Br	none (no result: Shiga toxin inh, Cycloheximide cs)
Cc1c(C(=O)Nc2ccccc2F)sc2nc3n(c(=O)c12)CCC3	Shiga toxin inh 95, Cycloheximide cs 45
CCC(=O)N1c2ccc(S(=O)(=O)CCC(=O)NCc3ccc(OC)cc3)cc2CC1C (stereo not given)	none (no result: Shiga toxin inh, Cycloheximide cs)
CCOc1ccccc1CNc1nc2nc(C)c(CC(=O)OC)c(=O)n2[nH]1	none (no result: Shiga toxin inh, Cycloheximide cs)
COCCN(C)C(=O)c1cnn(-c2nccc(-c3cc(OC)ccc3OC)n2)c1C	none (no result: Sm TGR block, Shiga toxin inh, Cycloheximide cs)
Cc1oc(C(C)(C)C)cc1C(=O)Nc1ccc2c(c1)OCO2	Sm TGR block inconclusive, Shiga toxin inh 78.8, Cycloheximide cs 32.2
COc1cccc(C(=O)COC(=O)c2ccc(NC(C)=O)cc2)c1	Cycloheximide cs 16
COc1ccc(CC(=O)Nc2ccc(/C(C)=N/NC(=O)c3ccc(OC)cc3OC)cc2)cc1	Shiga toxin inh 50.4, Cycloheximide cs 28.0
CCN(CC)c1nn2c(=O)c(C(=O)NCc3cccc(OC)c3OC)cnc2s1	none (no result: Shiga toxin inh, Cycloheximide cs)
Cc1occc1C(=O)NC(C)C1CCCO1 (stereo not given)	Sm TGR block 22µM
COC(=O)c1sc(N2C(=O)c3oc4ccc(C)cc4c(=O)c3C2c2ccc(O)c(OC)c2)nc1C (stereo not given)	none (no result: Shiga toxin inh, Cycloheximide cs)
COc1ccc(CN2COc3ccc4c(C)cc(=O)oc4c3C2)cc1	none (no result: Shiga toxin inh, Cycloheximide cs)
Fc1ccc(Nc2c(-c3c[nH]c4ccccc34)nc3ccccn23)cc1	none (no result: Shiga toxin inh, Cycloheximide cs)
O=C(N/N=C/c1cc(Cl)c(O)c(Cl)c1)c1cc2c(ccc3ccccc32)o1	Cycloheximide cs 37
Cc1ccc(/C=C/C(=O)O)cc1S(=O)(=O)NCCCO	Sm TGR block 39.8µM
COCCCN1C(=O)c2ccc(C(=O)Nc3ccc(OC)cc3)cc2C1=O	Cycloheximide cs 15
Cc1ccc(NC(=S)NC(=O)C2CC2)cc1Cl	Sm TGR block inconclusive, Shiga toxin inh 53, Cycloheximide cs 28
O=C(Nc1ccccc1Cl)c1csc(-c2cccnc2)n1	Shiga toxin inh 41, Cycloheximide cs 29
COC(=O)C1=C[C@@H](C(=O)OC)C2C3=C(C(=O)[C@@]2(C)NC(=O)c2ccccc2)[C@H](c2ccccc2)[C@@H]2C(=O)N(c4ccccc4)C(=O)[C@@H]2[C@@H]3C1 (stereo not given in full)	none (no result: Sm TGR block, FMDV inh)
O=C(NC1C(=O)NNC1c1ccc(Cl)cc1)c1ccc(F)cc1 (stereo not given)	none
CCc1noc(N)c1C(=O)Nc1ccc(F)c(Cl)c1	none
Fc1ccc(CN2CCN(c3ncnc4scc(-c5ccccc5)c34)CC2)cc1	FMDV inh inconclusive
O=C(Nc1ccc([N+](=O)[O-])cn1)c1cccnc1	none (no result: Shiga toxin inh)
CCOC(=O)C(=CNc1nc(-c2ccccc2)c(C(=O)Nc2ccc(-c3ccccc3)cc2)s1)C(=O)OCC	none
CCOc1ccc(-n2c(SCC(=O)N3CCOCC3)nc3c([nH]c4ccccc43)c2=O)cc1	none (no result: Shiga toxin inh, Cycloheximide cs)
CCc1cccc(-n2c(=O)c3cccnc3n2CC(=O)NCc2ccc(C)cc2)c1	none (no result: Shiga toxin inh, Cycloheximide cs)
Cc1cccc(NC(=O)CSc2nnc(N)s2)c1	none (no result: Shiga toxin inh, Cycloheximide cs)
COc1ccccc1/C=C/C(=O)c1ccc(NC(C)=O)cc1	FMDV inh inconclusive, Cycloheximide cs 21.3
COc1ccc(NC(=O)Nc2ccc(F)cc2)cn1	Shiga toxin inh 34, Cycloheximide cs 29
CC[n+]1c(/C=C/C=C/c2ccc(N(C)C)cc2)sc2ccccc21	Sm TGR block inconclusive, FMDV inh inconclusive
COc1cc(NC(=S)NCc2ccco2)cc(OC)c1OC	none
COc1cc(/C=C/CN2CCC(Oc3ccc(C(=O)N4CCCC4)cc3)CC2)ccc1O	Sm TGR block 17.8µM
Clc1ccc(-c2cnn3c(-c4ccncc4)ccnc23)cc1	Shiga toxin inh 88.6, Cycloheximide cs 34.9
NC(N)=NC1=NC(=O)/C(=C/c2ccccc2-n2cccn2)S1	none
Cc1ccc(N/C=C/C(=O)C(C)(C)C)c(O)c1	Shiga toxin inh 68, Cycloheximide cs 62
CCc1nc(C)c(C(=O)N2CCCC(C(=O)Nc3cccc(-c4cccc(C)c4)c3)C2)o1 (stereo not given)	Shiga toxin inh 86.6, Cycloheximide cs 54.3
CC(=O)Oc1ccc2c(=O)c(-c3nc4ccccc4s3)coc2c1	Shiga toxin inh 95, Cycloheximide cs 60
